Experimental data taken from PubChem BioAssay (EPA / NIEHS).
Results filed as inconclusive are left out. The source made the active and inactive calls. How the source made its calls, unless noted: active means hit-call score of the fitted dose curve at least 0.9, where 1 is the maximum; inactive means score below 0.9.

How the values were obtained:
[1] = ATG_NFI_CIS: Attagene CIS-FACTORIAL HepG2 Assay for human Nuclear Factor I (NFI) (AID 2282989); details: HepG2 cis-regulatory reporter, NFI response element transcription; actives raise or lower the signal
Summary of the method: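 Multiplexed cis-reporter system in human HepG2 cells reports native TF activity as reporter mRNA induction 24 h post-dose. Fragments labelled with 6-FAM, HpaI-digested and resolved by capillary electrophoresis; activity fitted both directions versus DMSO.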

[2] = target: Myc proto-oncogene protein (Homo sapiens) (UniProt P01106); experiment: ATG_Myc_CIS: Attagene CIS-FACTORIAL HepG2 Assay for human Myelocytomatosis (Myc) Proto-Oncogene Transcription Factor (AID 2282990); details: HepG2, Attagene cis-reporter transcription factor activity; actives raise or lower the signal
Myc proto-oncogene protein (Homo sapiens), sequence (P01106 whole entry, looked up, the tested form may be a part): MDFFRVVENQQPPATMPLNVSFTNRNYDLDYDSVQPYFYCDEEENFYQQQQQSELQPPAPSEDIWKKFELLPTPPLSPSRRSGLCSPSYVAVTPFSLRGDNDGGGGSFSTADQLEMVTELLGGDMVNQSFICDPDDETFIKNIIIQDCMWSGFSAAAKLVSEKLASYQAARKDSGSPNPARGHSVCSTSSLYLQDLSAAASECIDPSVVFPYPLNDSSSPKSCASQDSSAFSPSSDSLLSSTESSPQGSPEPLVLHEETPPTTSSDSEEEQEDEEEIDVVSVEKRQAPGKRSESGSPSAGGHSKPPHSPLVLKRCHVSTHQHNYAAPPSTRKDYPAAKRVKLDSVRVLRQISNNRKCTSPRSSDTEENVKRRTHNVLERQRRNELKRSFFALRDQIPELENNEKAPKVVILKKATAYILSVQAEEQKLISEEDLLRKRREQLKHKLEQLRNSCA
Summary of the method: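 After 24 h chemical treatment of HepG2 cells carrying multiplexed cis-regulated reporter constructs, reporter transcripts quantified by RT-PCR and capillary electrophoresis of fluorescent fragments. Gain or loss fitted against DMSO baseline.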

[3] = ATG_NF_kB_CIS: Attagene CIS-FACTORIAL HepG2 Assay for human Nuclear Factor Kappa B (NF-kB) (AID 2282991); details: HepG2 Attagene cis-factorial NF-kB reporter mRNA; actives raise or lower the signal
Summary of the method: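 HepG2, transient multi-reporter transfection, cis promoter elements (endogenous TFs). 24 h exposure. Total RNA → RT → PCR → 6-FAM label → HpaI → CE. Gain/loss vs DMSO.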

[4] = ATG_NRF2_ARE_CIS: Attagene CIS-FACTORIAL HepG2 Assay for human Nuclear Factor Erythroid 2 Related Factor 2 (NFR2) response to Antioxidant Response Elements (ARE) (AID 2282992); details: HepG2 Attagene ARE/NRF2 reporter, transcription factor activity; actives raise or lower the signal;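 on AC50: reporter mRNA level measured by RT-PCR and capillary electrophoresis fluorescence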
Summary of the method: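 Endogenous transcription factor activity in human liver HepG2 cells is tracked via a cis-element-driven reporter within a multiplexed set. mRNA induction is read by RT-PCR and capillary electrophoresis after 24 h, with DMSO as baseline.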

[5] = ATG_Oct_MLP_CIS: Attagene CIS-FACTORIAL HepG2 Assay for human Octamer-Binding Transcription Factor (Oct) (AID 2282993); details: HepG2 Attagene cis-factorial Oct reporter, mRNA; actives raise or lower the signal
Summary of the method: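 After 24 h compound exposure, transfected HepG2 cells were lysed for total RNA; reporter-specific cDNA was PCR-amplified, fluorescently labelled and sized by capillary electrophoresis. Bidirectional curve fitting used DMSO as baseline.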

[6] = BSK_3C_TissueFactor: BioMAP Diversity Plus: 3C Assay for Tissue Factor Biomarker Activity (AID 2282997); details: BioMAP 3C HUVEC, tissue factor biomarker readout; actives raise or lower the signal
Summary of the method: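 Readout: Tissue Factor ELISA. Cells: human primary umbilical vein endothelium. Time: 24 h after dosing. Analysis: bidirectional fit, DMSO baseline.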

[7] = BSK_3C_uPAR: BioMAP Diversity Plus: 3C Assay for Urokinase-type plasminogen activator receptor (uPAR) Biomarker Activity (AID 2282998); details: BioMAP 3C HUVEC, uPAR biomarker ELISA; actives raise or lower the signal
Summary of the method: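 Values derive from bidirectional curve fitting relative to DMSO, which served as baseline of activity. uPAR was measured by ELISA in human umbilical vein endothelial primary cultures 24 h after compound addition.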

[8] = BSK_3C_VCAM1: BioMAP Diversity Plus: 3C Assay for Vascular cell adhesion molecule 1 (VCAM1) Biomarker Activity (AID 2282999); details: BioMAP 3C HUVEC, VCAM1 ELISA, cytokine-stimulated; actives raise or lower the signal
Summary of the method: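 Activity fitted in both directions relative to DMSO, with ELISA measurement of the surface marker on primary HUVEC (3C) at 24 h post-treatment; parallel SRB staining (0.1% SRB, TCA-fixed, 560 nm) flagged overt cytotoxicity.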

[9] = BSK_4H_Eotaxin3: BioMAP Diversity Plus: 4H Assay for Eotaxin 3 Biomarker Activity (AID 2283000); details: primary human endothelial cells (HUVEC); actives raise or lower the signal
Summary of the method: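 HUVEC, 24 h post-dose, ELISA for Eotaxin-3/CCL26. Gain or loss of signal fitted bidirectionally vs DMSO baseline.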

[10] = target: human Peroxisome Proliferator-activated Receptor alpha (PPARa), PPARA (gene 5465) (UniProt Q07869); experiment: ATG_PPARa_TRANS: Attagene TRANS-FACTORIAL HepG2 Assay for human Peroxisome Proliferator-activated Receptor alpha (PPARa) (AID 2283001; active means hit-call score of the fitted dose curve at least 0.9, where 1 is the maximum)
human Peroxisome Proliferator-activated Receptor alpha (PPARa), PPARA (gene 5465), sequence (Q07869 whole entry, looked up, the tested form may be a part): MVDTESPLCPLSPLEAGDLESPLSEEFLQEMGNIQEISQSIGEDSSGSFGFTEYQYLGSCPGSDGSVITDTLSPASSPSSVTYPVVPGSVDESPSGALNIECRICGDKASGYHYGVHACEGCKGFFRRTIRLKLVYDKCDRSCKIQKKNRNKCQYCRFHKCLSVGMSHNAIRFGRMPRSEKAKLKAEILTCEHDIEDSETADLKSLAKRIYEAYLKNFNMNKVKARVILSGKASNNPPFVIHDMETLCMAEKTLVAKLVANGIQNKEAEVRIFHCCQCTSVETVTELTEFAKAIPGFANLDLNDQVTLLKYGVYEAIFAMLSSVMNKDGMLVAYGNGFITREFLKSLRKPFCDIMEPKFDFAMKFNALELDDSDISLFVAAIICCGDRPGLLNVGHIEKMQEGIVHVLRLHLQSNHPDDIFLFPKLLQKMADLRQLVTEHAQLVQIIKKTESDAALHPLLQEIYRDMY
Summary of the method: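 Reporter transcripts quantified by RT-PCR plus capillary electrophoresis after 24 h treatment, fitted upward relative to DMSO. Cells: human HepG2 transiently carrying multiple GAL4-UAS reporter units driven by NR-Gal4 chimeras.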

[11] = target: human Peroxisome Proliferator-activated Receptor delta (PPARd), PPARD (gene 5467) (UniProt Q03181); experiment: ATG_PPARd_TRANS: Attagene TRANS-FACTORIAL HepG2 Assay for human Peroxisome Proliferator-activated Receptor delta (PPARd) (AID 2283002; active means hit-call score of the fitted dose curve at least 0.9, where 1 is the maximum)
human Peroxisome Proliferator-activated Receptor delta (PPARd), PPARD (gene 5467), sequence (Q03181 whole entry, looked up, the tested form may be a part): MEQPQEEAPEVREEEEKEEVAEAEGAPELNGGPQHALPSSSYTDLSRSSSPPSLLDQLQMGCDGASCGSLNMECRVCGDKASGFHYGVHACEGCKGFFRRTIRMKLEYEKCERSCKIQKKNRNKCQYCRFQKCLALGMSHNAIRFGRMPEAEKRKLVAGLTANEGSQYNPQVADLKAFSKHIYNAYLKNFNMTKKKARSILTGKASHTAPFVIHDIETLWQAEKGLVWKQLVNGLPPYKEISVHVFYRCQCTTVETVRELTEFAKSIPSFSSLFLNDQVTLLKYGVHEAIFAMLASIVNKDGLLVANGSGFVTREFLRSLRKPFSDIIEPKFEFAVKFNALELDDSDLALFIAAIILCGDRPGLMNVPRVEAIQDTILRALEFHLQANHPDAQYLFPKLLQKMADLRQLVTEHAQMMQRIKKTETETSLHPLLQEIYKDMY
Summary of the method: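 Read-out is induced reporter mRNA, quantified by RT-PCR with fluorescent labelling and capillary electrophoresis after 24 h dosing. Cells are HepG2 transiently carrying multiple GAL4-UAS reporter units driven by exogenous NR-GAL4 chimeras; DMSO serves as baseline.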

[12] = read-out: Intercellular Adhesion Molecule 1 (ICAM1), ICAM1 (gene 3383); experiment: BSK_3C_ICAM1: BioMAP Diversity Plus: 3C Assay for Intercellular Adhesion Molecule 1 (ICAM1) Biomarker Activity (AID 2283003); details: primary human endothelial cells (HUVEC); actives raise or lower the signal
Summary of the method: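 Chemicals are dosed onto primary human umbilical vein endothelium (3C system). After 24 h, ICAM-1 is measured by ELISA, and responses are fitted bidirectionally relative to DMSO.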

[13] = BSK_3C_Proliferation: Cell Proliferation Assessment in the BioMAP Diversity Plus: 3C Assay (AID 2283006); details: primary human endothelial cells (HUVEC);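 on AC50: potency may reflect either rise or fall in cell number versus DMSO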
Summary of the method: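 Cells (human umbilical vein endothelial, sub-confluent) receive test chemical; after 48 h they are fixed in 10% trichloroacetic acid, stained with 0.1% SRB and read at 560 nm. Activity is referenced to DMSO, fitting increases and decreases.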

[14] = target: Peroxisome proliferator-activated receptor gamma (Homo sapiens) (UniProt P37231); experiment: ATG_PPARg_TRANS: Attagene TRANS-FACTORIAL HepG2 Assay for human Peroxisome Proliferator-activated Receptor-gamma (PPARg) (AID 2283007; active means hit-call score of the fitted dose curve at least 0.9, where 1 is the maximum)
Peroxisome proliferator-activated receptor gamma (Homo sapiens), sequence (P37231 whole entry, looked up): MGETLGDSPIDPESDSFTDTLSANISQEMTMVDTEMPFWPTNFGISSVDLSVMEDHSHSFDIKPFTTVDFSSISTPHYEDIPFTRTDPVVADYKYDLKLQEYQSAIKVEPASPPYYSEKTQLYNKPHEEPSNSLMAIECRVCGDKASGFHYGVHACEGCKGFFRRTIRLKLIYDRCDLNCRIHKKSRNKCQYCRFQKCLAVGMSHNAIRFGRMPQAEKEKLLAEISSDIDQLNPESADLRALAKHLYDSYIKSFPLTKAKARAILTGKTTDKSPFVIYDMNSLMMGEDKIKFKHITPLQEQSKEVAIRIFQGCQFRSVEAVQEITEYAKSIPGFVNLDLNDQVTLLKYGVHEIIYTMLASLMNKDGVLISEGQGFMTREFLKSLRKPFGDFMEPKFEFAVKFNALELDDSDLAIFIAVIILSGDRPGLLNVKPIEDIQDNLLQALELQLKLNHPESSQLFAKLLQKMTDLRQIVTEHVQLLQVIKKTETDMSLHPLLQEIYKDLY
Summary of the method: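 Multiplexed reporter transcription units in HepG2, 24 h dosing, reporter transcripts quantified by fluorescent RT-PCR and capillary electrophoresis. Increase over DMSO scored.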

[15] = target: Nuclear receptor subfamily 1 group I member 2 (Homo sapiens) (UniProt O75469); experiment: ATG_PXR_TRANS: Attagene TRANS-FACTORIAL HepG2 Assay for human Pregnane X Receptor (PXR) (AID 2283008; active means hit-call score of the fitted dose curve at least 0.9, where 1 is the maximum)
Nuclear receptor subfamily 1 group I member 2 (Homo sapiens), sequence (O75469 whole entry, looked up, the tested form may be a part): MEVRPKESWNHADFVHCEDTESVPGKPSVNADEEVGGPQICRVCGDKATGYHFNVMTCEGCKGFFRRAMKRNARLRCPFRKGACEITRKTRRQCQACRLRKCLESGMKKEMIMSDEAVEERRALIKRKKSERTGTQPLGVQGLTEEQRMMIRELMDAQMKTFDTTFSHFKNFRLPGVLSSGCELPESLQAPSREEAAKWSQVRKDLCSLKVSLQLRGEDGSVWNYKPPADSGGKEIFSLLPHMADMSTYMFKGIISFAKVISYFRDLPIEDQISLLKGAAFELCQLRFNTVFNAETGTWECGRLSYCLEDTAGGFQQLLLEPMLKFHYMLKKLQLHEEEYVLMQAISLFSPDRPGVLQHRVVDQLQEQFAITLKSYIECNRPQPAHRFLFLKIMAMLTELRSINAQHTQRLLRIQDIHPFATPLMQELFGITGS
Summary of the method: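 HepG2 transfected (FuGene 6) with GAL4-UAS reporter units + PXR-Gal4 chimera; dosed 24 h. Total RNA → oligo(dT) RT → PCR → 6-FAM primer extension → HpaI cut → CE. Gain-of-signal vs DMSO.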

[16] = target: human RAR-related Orphan Receptor gamma (RORg), RORC (gene 6097) (UniProt P51449); experiment: ATG_RORg_TRANS: Attagene TRANS-FACTORIAL HepG2 Assay for human RAR-related Orphan Receptor gamma (RORg) (AID 2283011; active means hit-call score of the fitted dose curve at least 0.9, where 1 is the maximum)
human RAR-related Orphan Receptor gamma (RORg), RORC (gene 6097), sequence (P51449 whole entry, looked up, the tested form may be a part): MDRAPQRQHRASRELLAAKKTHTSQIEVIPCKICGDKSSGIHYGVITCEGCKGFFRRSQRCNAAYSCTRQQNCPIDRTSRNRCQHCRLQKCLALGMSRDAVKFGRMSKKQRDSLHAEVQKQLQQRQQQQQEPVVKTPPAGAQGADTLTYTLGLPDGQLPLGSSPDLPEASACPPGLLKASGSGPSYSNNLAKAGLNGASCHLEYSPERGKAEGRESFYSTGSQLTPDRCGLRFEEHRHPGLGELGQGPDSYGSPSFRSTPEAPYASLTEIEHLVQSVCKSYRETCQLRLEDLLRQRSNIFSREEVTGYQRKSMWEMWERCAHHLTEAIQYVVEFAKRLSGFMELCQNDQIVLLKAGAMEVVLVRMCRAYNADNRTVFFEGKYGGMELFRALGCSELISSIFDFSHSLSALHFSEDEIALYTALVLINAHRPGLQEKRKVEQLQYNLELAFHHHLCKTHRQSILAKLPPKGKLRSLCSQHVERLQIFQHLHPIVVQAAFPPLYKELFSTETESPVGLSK
Summary of the method: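 Readout: reporter transcript induction (RT-PCR, fluorescent primer extension, capillary electrophoresis) after 24 h compound exposure of transiently transfected HepG2 cells carrying a RORg-Gal4 chimera and GAL4-UAS reporters; DMSO served as baseline, with increasing signal fitted.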

[17] = target: Cellular tumor antigen p53 (Homo sapiens) (UniProt P04637); experiment: ATG_p53_CIS: Attagene CIS-FACTORIAL HepG2 Assay for human p53 Transcription Factor (AID 2282994); details: HepG2 p53 cis-element reporter, Attagene mRNA; actives raise or lower the signal
Cellular tumor antigen p53 (Homo sapiens), sequence (P04637 whole entry, looked up, the tested form may be a part): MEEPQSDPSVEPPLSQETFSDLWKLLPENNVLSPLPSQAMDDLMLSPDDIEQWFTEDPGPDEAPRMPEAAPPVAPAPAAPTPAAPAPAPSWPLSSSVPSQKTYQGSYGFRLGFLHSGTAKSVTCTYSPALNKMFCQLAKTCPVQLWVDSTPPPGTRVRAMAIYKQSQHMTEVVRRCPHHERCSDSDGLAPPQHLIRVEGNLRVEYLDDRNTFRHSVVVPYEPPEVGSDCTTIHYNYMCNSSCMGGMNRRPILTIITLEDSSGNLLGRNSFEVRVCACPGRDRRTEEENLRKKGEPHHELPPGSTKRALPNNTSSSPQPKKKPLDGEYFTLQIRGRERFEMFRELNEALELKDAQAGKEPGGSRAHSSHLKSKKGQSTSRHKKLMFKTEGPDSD
Summary of the method: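 Steps: transfect HepG2 with multiplexed cis reporter constructs; dose chemicals 24 h; extract RNA, reverse-transcribe, PCR-amplify reporter sequences; FAM-label, HpaI-digest, resolve fragments by CE. Activity fitted both directions relative to DMSO.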

[18] = target: Retinoic acid receptor alpha (Homo sapiens) (UniProt P10276); experiment: ATG_RARa_TRANS: Attagene TRANS-FACTORIAL HepG2 Assay for human Retinoic Acid Receptor alpha (RARa) (AID 2283005; active means hit-call score of the fitted dose curve at least 0.9, where 1 is the maximum)
Retinoic acid receptor alpha (Homo sapiens), sequence (P10276 whole entry, looked up, the tested form may be a part): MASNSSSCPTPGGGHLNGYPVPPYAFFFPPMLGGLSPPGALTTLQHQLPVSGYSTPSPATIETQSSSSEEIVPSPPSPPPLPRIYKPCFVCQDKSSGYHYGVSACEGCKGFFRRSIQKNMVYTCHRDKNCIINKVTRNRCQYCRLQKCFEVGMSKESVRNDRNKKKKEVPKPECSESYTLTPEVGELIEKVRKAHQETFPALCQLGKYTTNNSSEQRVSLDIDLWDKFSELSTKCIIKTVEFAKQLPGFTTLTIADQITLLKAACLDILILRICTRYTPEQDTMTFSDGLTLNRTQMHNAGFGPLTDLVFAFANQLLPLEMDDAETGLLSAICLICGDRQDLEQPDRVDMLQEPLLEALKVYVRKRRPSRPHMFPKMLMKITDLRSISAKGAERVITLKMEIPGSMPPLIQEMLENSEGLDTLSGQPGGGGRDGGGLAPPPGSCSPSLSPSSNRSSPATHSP
Summary of the method: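 Reporter transcripts, measured by RT-PCR with fluorescent labeling and capillary electrophoresis after 24 h dosing, reflect activity of an exogenous human RARa–GAL4 fusion in transiently transfected HepG2. Fitted for increase relative to DMSO.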

[19] = target: human Retinoic Acid Receptor gamma (RARg), RARG (gene 5916) (UniProt P13631); experiment: ATG_RARg_TRANS: Attagene TRANS-FACTORIAL HepG2 Assay for human Retinoic Acid Receptor gamma (RARg) (AID 2283009; active means hit-call score of the fitted dose curve at least 0.9, where 1 is the maximum)
human Retinoic Acid Receptor gamma (RARg), RARG (gene 5916), sequence (P13631 whole entry, looked up, the tested form may be a part): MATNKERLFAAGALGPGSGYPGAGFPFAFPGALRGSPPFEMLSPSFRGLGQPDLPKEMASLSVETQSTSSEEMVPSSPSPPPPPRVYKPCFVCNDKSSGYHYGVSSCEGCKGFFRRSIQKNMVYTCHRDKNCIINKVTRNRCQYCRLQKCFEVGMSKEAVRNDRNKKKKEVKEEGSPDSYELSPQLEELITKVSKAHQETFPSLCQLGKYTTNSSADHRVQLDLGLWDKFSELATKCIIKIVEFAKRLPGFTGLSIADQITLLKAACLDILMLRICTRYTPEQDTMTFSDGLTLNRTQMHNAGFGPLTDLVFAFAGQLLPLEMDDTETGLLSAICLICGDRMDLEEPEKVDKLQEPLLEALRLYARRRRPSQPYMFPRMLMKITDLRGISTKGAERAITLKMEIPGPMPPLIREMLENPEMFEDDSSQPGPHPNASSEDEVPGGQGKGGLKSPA
Summary of the method: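 TRANS format measured activity of exogenous NR-GAL4 fusion (RARg) in transfected HepG2 liver cells after 24 h dosing. Induced reporter RNA was detected by RT-PCR/capillary electrophoresis fluorescence, analysed in the positive direction against DMSO.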

[20] = target: human Retinoic Acid Receptor beta (RARb), RARB (gene 5915) (UniProt P10826); experiment: ATG_RARb_TRANS: Attagene TRANS-FACTORIAL HepG2 Assay for human Retinoic Acid Receptor beta (AID 2283004; active means hit-call score of the fitted dose curve at least 0.9, where 1 is the maximum)
human Retinoic Acid Receptor beta (RARb), RARB (gene 5915), sequence (P10826 whole entry, looked up, the tested form may be a part): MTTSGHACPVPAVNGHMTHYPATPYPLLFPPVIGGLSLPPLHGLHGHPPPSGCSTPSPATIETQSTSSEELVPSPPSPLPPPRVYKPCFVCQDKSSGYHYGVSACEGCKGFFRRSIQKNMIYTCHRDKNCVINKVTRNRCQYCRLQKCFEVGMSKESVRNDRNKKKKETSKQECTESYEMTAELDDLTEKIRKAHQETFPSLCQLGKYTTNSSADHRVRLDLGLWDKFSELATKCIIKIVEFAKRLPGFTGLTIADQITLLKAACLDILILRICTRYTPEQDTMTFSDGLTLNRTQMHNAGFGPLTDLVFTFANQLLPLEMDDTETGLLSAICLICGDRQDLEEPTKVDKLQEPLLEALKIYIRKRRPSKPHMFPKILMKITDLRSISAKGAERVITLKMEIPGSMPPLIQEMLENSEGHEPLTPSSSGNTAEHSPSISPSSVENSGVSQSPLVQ
Summary of the method: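 HepG2 cells transiently transfected with multiplexed GAL4-UAS reporter units expressing chimeric NR–Gal4 fusions; 24 h compound exposure. Reporter mRNA quantified by RT-PCR, 6-FAM labelling, HpaI digestion and capillary electrophoresis; gain-of-signal fitted against DMSO baseline.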

Measured: AC50

O=C(O)c1cccnc1
not listed: [17] | [18] | [19] | [20]
inactive: all other assays above

CN(C)C(=O)NC1(c2ccccc2)CCN(CC[C@@]2(c3ccc(F)c(F)c3)CN(C(=O)c3ccccc3)CCO2)CC1
active: [4] 40.8 µM | [5] 100 µM | [17] 100 µM | [15] 1.13 µM
not listed: [3] | [10] | [16] | [18] | [19] | [20]
inactive: all other assays above

CCc1cc(C2=C(C(=O)O)N(c3ccccc3C(F)(F)F)S(=O)(=O)c3ccccc32)cc2c1OCO2
active: [4] 66.8 µM | [5] 61 µM | [7] 33.7 µM | [13] 16.6 µM | [15] 1.42 µM
not listed: [3] | [10] | [14] | [18] | [19] | [20]
inactive: all other assays above

C/C=C/C=C/C(=O)O
not listed: [3] | [10] | [11] | [17] | [18] | [19] | [20]
inactive: all other assays above

CN(C)CCCN1c2ccccc2Sc2ccc(Cl)cc21
inactive: [1] | [3] | [10] | [11] | [15]
active: [4] 11.1 µM | [5] 11.1 µM | [17] 6.92 µM | [6] 5.43 µM | [7] 25.1 µM | [8] 36.8 µM | [9] 35.9 µM | [13] 25 µM

O=Cc1ccccc1C=O
not listed: [3] | [16] | [17] | [18] | [19] | [20]
inactive: all other assays above

S=c1[nH]c2ccccc2s1
active: [4] 54.9 µM | [5] 100 µM | [14] 9.31 µM | [15] 31.5 µM
not listed: [3] | [11] | [18] | [19] | [20]
inactive: all other assays above

N[C@@H](Cc1c[nH]c2ccccc12)C(=O)O
not listed: [11] | [14] | [17] | [20]
inactive: all other assays above

Cc1cc(SC2=C(O)C[C@@](CCc3ccc(N)cc3)(C(C)C)OC2=O)c(C(C)(C)C)cc1CO
active: [4] 4.49 µM | [15] 1.65 µM
not listed: [2] | [10] | [14] | [18] | [19] | [20]
inactive: all other assays above

CCCCC(CC)CO (centres undefined)
not listed: [2] | [11] | [14] | [18] | [19] | [20]
inactive: all other assays above

O=C(NS(=O)(=O)/C=C/c1cccs1)c1ccc(F)cc1Br
inactive: [1] | [2] | [5] | [6] | [7] | [8] | [9] | [12] | [16]
active: [4] 44.7 µM | [13] 2.87 µM | [14] 21.6 µM | [15] 11.4 µM

Cc1cn([C@H]2C=C[C@@H](CO)O2)c(=O)[nH]c1=O
inactive: [1] | [4] | [5] | [6] | [7] | [8] | [9] | [12] | [13] | [14] | [16]

Cc1cc(Cc2ccc(N)c(C)c2)ccc1N
not listed: [2] | [10] | [11] | [14] | [19] | [20]
inactive: all other assays above

CC(COCC(C)OC(=O)c1ccccc1)OC(=O)c1ccccc1 (centres undefined)
not listed: [2] | [3] | [11] | [17] | [20]
inactive: all other assays above

O=C(N[C@@H](c1ccccc1)[C@@H]1CCCCN1)c1cccc(C(F)(F)F)c1Cl
active: [3] 53.2 µM | [4] 9.19 µM | [5] 22.6 µM | [6] 20 µM | [7] 20 µM | [13] 27.6 µM | [15] 5.4 µM
not listed: [2] | [16] | [17] | [18] | [20]
inactive: all other assays above

O=C(O)CC(O)(CC(=O)O)C(=O)O
inactive: [6] | [7] | [8] | [9] | [12] | [13]

CC(N)=O
not listed: [2] | [3] | [11] | [15] | [17] | [18] | [19] | [20]
inactive: all other assays above

Cc1ccc(-c2cc(C(F)(F)F)nn2-c2ccc(S(N)(=O)=O)cc2)cc1
active: [4] 5.72 µM | [6] 31.7 µM | [7] 24.6 µM | [8] 33.9 µM | [9] 31 µM | [12] 36.8 µM | [13] 20 µM
not listed: [2] | [10] | [11] | [16] | [17]
inactive: all other assays above
